# According to the supplement of paper PMC7411054:
# Structures can show the parent of a compound that is named as a salt.
# Legend:
# Assay in all cases: lowest phenotypically active concentration; higher = less potent
# Settings in all cases: treatment time: 24 h
# [1] = tested on: A549-TP53BP1-CLTA
# Outline: (§1)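 Two criteria together defined phenotypic activity: deviation and reproducibility. Deviation meant ≥3 of 4 wells beyond the 95th percentile of Euclidean distances in solvent control wells, and reproducibility meant a median replicate Pearson correlation above the 95th percentile of non-replicates. Wells had been treated for 24 h at 0.3, 1, 3 or 9 µM in fifteen gene-edited A549, HepG2 and WPMY1 reporter lines before live imaging.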
# [2] = tested on: A549-TUBA1B-RELA
# Outline: as §1
# [3] = tested on: WPMY1-ACTB-RAB5A
# Outline: as §1
# [4] = tested on: WPMY1-CANX-COX4
# Outline: as §1
# [5] = tested on: WPMY1-TP53BP1-CLTA
# Outline: as §1
# [6] = tested on: WPMY1-TUBA1B-RELA
# Outline: as §1
# [7] = tested on: HepG2-TUBA1B-RELA
# Outline: as §1
# [8] = tested on: HepG2-CANX-COX4
# Outline: as §1
# [9] = tested on: HepG2-TP53BP1-CLTA
# Outline: as §1
# [10] = tested on: A549-CANX-COX4
# Outline: as §1
smiles,measurement,setting,value
O=c1c(-c2ccc(O)cc2)coc2cc(O)cc(O)c12 [Genistein],lowest phenotypically active concentration,[1],9 µM
same,lowest phenotypically active concentration,[2],9 µM
same,lowest phenotypically active concentration,[3],9 µM
same,lowest phenotypically active concentration,[4],9 µM
same,lowest phenotypically active concentration,[5],9 µM
same,lowest phenotypically active concentration,[6],9 µM
Cc1cccc(CN2CCN(C(c3ccccc3)c3ccc(Cl)cc3)CC2)c1 (stereo not given) [Meclizine dihydrochloride],lowest phenotypically active concentration,[7],9 µM
"Nc1ncnc2c1nc(Br)n2[C@@H]1O[C@@H]2COP(=O)(O)O[C@H]2[C@H]1O [8-Bromo-cAMP, sodium salt]",lowest phenotypically active concentration,[4],9 µM
Cc1nc2sccn2c(=O)c1CCN1CCC(=C(c2ccc(F)cc2)c2ccc(F)cc2)CC1 [Ritanserin],lowest phenotypically active concentration,[7],9 µM
CC(C)(C)c1ccc(S(=O)(=O)/C=C/C#N)cc1,lowest phenotypically active concentration,[7],9 µM
same,lowest phenotypically active concentration,[4],9 µM
same,lowest phenotypically active concentration,[5],9 µM
C[C@@H]1CCN(C(=O)CC#N)C[C@@H]1N(C)c1ncnc2[nH]ccc12,lowest phenotypically active concentration,[8],9 µM
same,lowest phenotypically active concentration,[9],9 µM
O=C(O/N=C1\c2ccccc2-c2nc3ccccc3nc21)c1ccco1,lowest phenotypically active concentration,[3],9 µM
same,lowest phenotypically active concentration,[4],9 µM
same,lowest phenotypically active concentration,[5],9 µM
same,lowest phenotypically active concentration,[6],3 µM
CCOC(=O)N1CCC(=C2c3ccc(Cl)cc3CCc3cccnc32)CC1 [loratadine],lowest phenotypically active concentration,[8],3 µM
COC(=O)C1=CO[C@@H](C)[C@H]2CN3CCc4c([nH]c5ccccc45)[C@@H]3C[C@H]12 [Ajmalicine hydrochloride],lowest phenotypically active concentration,[10],9 µM
same,lowest phenotypically active concentration,[8],9 µM
same,lowest phenotypically active concentration,[9],9 µM
same,lowest phenotypically active concentration,[4],9 µM
COc1cc(C)c(/C=C/C(C)=C/C=C/C(C)=C/C(=O)O)c(C)c1C [acitretin],lowest phenotypically active concentration,[4],9 µM
CCc1ccc(/C=C/C(=O)Nc2ccc(C(C)=O)cc2)o1 [Heclin],lowest phenotypically active concentration,[2],9 µM
CC(C)(C)c1cc(/C=C(\C#N)C(N)=S)cc(C(C)(C)C)c1O,lowest phenotypically active concentration,[10],9 µM
same,lowest phenotypically active concentration,[1],9 µM
same,lowest phenotypically active concentration,[8],9 µM
same,lowest phenotypically active concentration,[9],9 µM
same,lowest phenotypically active concentration,[7],9 µM
same,lowest phenotypically active concentration,[5],9 µM
Cc1cccc(C)c1OCC(C)N (stereo not given) [mexiletine],lowest phenotypically active concentration,[10],≤ 0.3 µM
same,lowest phenotypically active concentration,[1],≤ 0.3 µM
O=c1cc(N2CCOCC2)oc2c(-c3ccccc3)cccc12,lowest phenotypically active concentration,[1],9 µM
same,lowest phenotypically active concentration,[2],9 µM
same,lowest phenotypically active concentration,[9],9 µM
same,lowest phenotypically active concentration,[7],9 µM
same,lowest phenotypically active concentration,[3],9 µM
same,lowest phenotypically active concentration,[4],9 µM
same,lowest phenotypically active concentration,[5],9 µM
Cn1cc(-c2ccc3nnc(Sc4ccc5ncccc5c4)n3n2)cn1,lowest phenotypically active concentration,[10],1 µM
same,lowest phenotypically active concentration,[1],1 µM
Cc1cccc(-c2nn(C(=S)Nc3ccccc3)cc2-c2ccnc3ccccc23)n1,lowest phenotypically active concentration,[10],9 µM
same,lowest phenotypically active concentration,[2],3 µM
same,lowest phenotypically active concentration,[8],3 µM
same,lowest phenotypically active concentration,[9],9 µM
same,lowest phenotypically active concentration,[7],9 µM
same,lowest phenotypically active concentration,[3],9 µM
same,lowest phenotypically active concentration,[4],9 µM
same,lowest phenotypically active concentration,[5],1 µM
same,lowest phenotypically active concentration,[6],9 µM
N=C1NC(=O)/C(=C\c2ccc(O)cc2)S1 [Mirin],lowest phenotypically active concentration,[3],9 µM
Cc1c[nH]c2ncnc(-c3ccc(NC(=O)N(CCO)c4ccccc4)cc3)c12,lowest phenotypically active concentration,[6],9 µM
Cc1cc2sc(NC(=O)Cc3ccccc3)nc2cc1Cl,lowest phenotypically active concentration,[2],9 µM
CC1=C(/C=C/C(C)=C/C=C/C(C)=C/C(=O)O)C(C)(C)CCC1 [isotretinoin],lowest phenotypically active concentration,[8],≤ 0.3 µM
same,lowest phenotypically active concentration,[5],3 µM
C[C@H](NC(=O)c1sccc1OCc1ccc(Cl)cc1)c1ccccc1,lowest phenotypically active concentration,[1],9 µM
same,lowest phenotypically active concentration,[3],≤ 0.3 µM
same,lowest phenotypically active concentration,[5],3 µM
C[C@H](NC(=O)[C@@H](O)c1cc(F)cc(F)c1)C(=O)N[C@@H]1C(=O)N(C)c2ccccc2-c2ccccc21,lowest phenotypically active concentration,[8],1 µM
same,lowest phenotypically active concentration,[3],≤ 0.3 µM
same,lowest phenotypically active concentration,[4],1 µM
CC(C)N(CCCNC(=O)Nc1ccc(C(C)(C)C)cc1)C[C@H]1O[C@@H](n2cc(Br)c3c(N)ncnc32)[C@H](O)[C@@H]1O,lowest phenotypically active concentration,[1],3 µM
same,lowest phenotypically active concentration,[8],9 µM
same,lowest phenotypically active concentration,[9],1 µM
same,lowest phenotypically active concentration,[7],9 µM
same,lowest phenotypically active concentration,[3],3 µM
same,lowest phenotypically active concentration,[4],3 µM
same,lowest phenotypically active concentration,[5],9 µM
same,lowest phenotypically active concentration,[6],9 µM
